Inconclusive results are not listed. Entries that show only a call come without a potency. Activity calls are given as the source filed them. Calls follow the shape of the dose curve; as a rule, active = well fitted cell-killing curve with a large enough effect; inconclusive = small, poorly fitted or top-dose-only effect, or effect the other way; inactive = flat fitted curve, though single readings scatter. Where a SMILES comes first, the peptide text is derived from it. [ ]: non-standard residue; d: D form. ξ: configuration not given here. ξPhe(βξ-Me) = CC(c1ccccc1)C(N)C(=O)O; GABA = NCCCC(=O)O
Potency is read from the fitted curve at half-maximal effect.

In the assay the test system is Hek293T. Nature of the assay: Primary qHTS to identify gynecologic anti-cancer compounds using libraries of approved drugs and bioactive compounds (AID 1345084). Also: nearly all actives have a fitted effect of over 55% in size. To be noted: Gynecologic cancer cell panel viability, ATPlite luminescence, 48 h, control line for the selectivity index; series mostly up to 57.5 µM. Summed up: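 Luminescence from the ATPlite ATP-monitoring reagent indicates viable cell number; lower signal means cytotoxicity. Cells received compound 16 h after seeding and were exposed for 48 h across five concentrations.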
On the technique in general: qHTS replaces the single test concentration by a dilution series.
Turning to `COC(=O)C1C(CC(C)=O)C=CC(O)C12Oc1cc(C)cc(O)c1C2=O` (configuration not stated), the Potency entry is “inactive”. As for `CC1(C)CCC[C@@]2(C)[C@H]1[C@H](O)C=C1COC(=O)[C@@]12O`, the Potency entry is “inactive”. On the same count and under the same terms, as for `O=C(O)Cc1nn(Cc2nc3cc(C(F)(F)F)ccc3s2)c(=O)c2nccnc12`, the entry is “inactive”. The same measure, in the same setting: in the case of `CC1CCC2(C(=O)OC3OC(CO)C(O)C(O)C3O)CCC3(C(=O)O)C(=CCC4C5(C)CCC(OC6OC(C)C(O)C(O)C6O)C(C)(C)C5CCC43C)C2C1C` (configuration not stated) it was “inactive”. Same read-out and setting: in the case of `CC(CO[C@@H]1O[C@H](COC(=O)/C=C/c2ccc(O)c(O)c2)[C@@H](O)[C@H](O)[C@H]1O)C1(O)COC(=O)C1` (some centres not stated) it was “inactive”; in that of `CCCCN(CCCC)C(=O)CN1C[C@H](c2ccc3c(c2)OCO3)[C@@H](C(=O)O)[C@@H]1c1ccc(OC)cc1`, “inactive”. For the compound `CC(C)C(=O)O[C@@H]1[C@@H](O)[C@@H](O[C@H]2O[C@H](CO)[C@@H](O)[C@H](O)[C@H]2O)O[C@H](CO)[C@H]1O`, the Potency entry is “inactive”. On the same count and under the same terms, as for `CC1(C)CC[C@]2(C(=O)O)CC[C@]3(C)C(=CCC4[C@@]5(C)CCC(O[C@@H]6OC[C@H](O)[C@H](O)[C@H]6O[C@@H]6O[C@H](CO)[C@@H](O)[C@H](O)[C@H]6O)[C@@](C)(CO)C5CC[C@]43C)[C@@H]2C1` (some centres not stated), the entry is “inactive”. Consider `CCc1c(CC(N)=O)c2cc(OCCCP(=O)(O)O)ccc2n1Cc1ccccc1`, for which the Potency entry is “inactive”. Still for that read-out and setting: in the case of `COc1ccc(C[C@H](N)C(=O)N[C@H]2[C@@H](O)[C@H](n3cnc4c(N(C)C)ncnc43)O[C@@H]2CO)cc1` it was 2820 nM (active); in that of `COC(=O)C1=CO[C@@H](O[C@@H]2O[C@H](CO)[C@@H](O)[C@H](O)[C@H]2O)[C@@H]2[C@@H](C(=O)OC)[C@@H](O)C(O)[C@H]12` (some centres not stated), “inactive”. Regarding `CC(C)CC1NC(=O)C(C(C)c2ccccc2)NC(=O)C(C(C)C)NC(=O)C(C)NC(=O)CCCNC(=O)C(Cc2c[nH]c3ccccc23)NC(=O)C(C)NC1=O` (stereo not drawn) (cyclo([GABA]AV[ξPhe(βξ-Me)]LAW); configuration not given here), the Potency entry was “inactive”. The same measure, in the same setting: in the case of `C=C1CCC2C(C)(C)C(O)CCC2(C)C1CCC(C)CCOC(=O)CCC(=O)O` (configuration not stated) it was “inactive”. On the same count and under the same terms, as for `COc1cc(C)c(C(=O)O[C@H]2[C@@H](O)[C@H](n3ccc(=O)[nH]c3=O)O[C@@H]2CO)c(OC)c1`, the entry is “inactive”.

In the case of `COC(=O)C1=COC(O[C@@H]2O[C@H](CO)[C@@H](O)[C@H](O)[C@H]2O)/C(=C\COC(=O)c2ccc(OC3OC(CO)C(O)C(O)C3O)c(OC)c2)C1CC(=O)OCCc1ccc(O)cc1` (some centres not stated), the activity change, negative = cytotoxicity was 17.6% [at 11.6 µM] (inactive). Take `COc1cc(CC(COC2OC(CO)C(O)C(O)C2O)c2cc(/C=C/CO)cc(OC)c2O)ccc1O` (configuration not stated): the Potency result was “inactive”. `CC1(C)C[C@H]2C3=CCC4[C@@]5(C)CC[C@H](O[C@H]6O[C@H](C(=O)O)[C@@H](O)[C@H](O)[C@H]6O[C@H]6O[C@H](CO)[C@@H](O)[C@H](O)[C@H]6O[C@@H]6O[C@H](CO)[C@@H](O)[C@H](O)[C@H]6O)[C@](C)(CO)C5CC[C@@]4(C)[C@]3(C)CC[C@@]2(C)[C@H](O[C@@H]2OC[C@H](O)[C@H](OC3O[C@H](CO)[C@@H](O)[C@H](O)[C@H]3O)[C@H]2O)[C@@H]1O` (some centres not stated): the activity change, negative = cytotoxicity is -1.35% [at 6.55 µM] (inactive). As for `O=C1N(CC2CCCCN2)CCN1c1ccccc1` (configuration not stated), the Potency result is “inactive”. For `CCCOc1ccn2c(C(C)=O)cc(-c3ccccc3S(C)(=O)=O)c2c1`, the Potency result was “inactive”.

With `COc1cc(/C=C/C(=O)O[C@H]2[C@H](O)[C@@H](CO)O[C@@]2(CO)O[C@H]2O[C@H](COC(=O)c3ccc(O)cc3)[C@@H](O)[C@H](O)[C@H]2O)cc(OC)c1OC`, the Potency result is “inactive”. Still for that read-out and setting: as for `OC[C@H]1O[C@@H](n2cnc3c2NC=NC[C@H]3O)C[C@@H]1O`, the entry is “inactive”; as for `CNc1nc(Nc2cnn([C@H]3CCN(C4COC4)C[C@@H]3F)c2Cl)ncc1C(F)(F)F`, “inactive”. Regarding `CCCCS(=O)(=O)Nc1ncnc(OCCOc2ncc(Br)cn2)c1-c1ccc(Br)cc1`, the Potency entry was “inactive”. Regarding `CC/C=C/CC1=C(CCCCCCCC(=O)O)CCC1=O`, the Potency result is “inactive”. With `C[C@@H]1O[C@@H](OC[C@H]2O[C@@H](OCCc3ccccc3)[C@H](O)[C@@H](O)[C@@H]2O)[C@H](O)[C@H](O)[C@H]1O`, the Potency entry was “inactive”. Same read-out and setting: in the case of `C=C[C@](C)(CC/C=C(\C)C(=O)O)O[C@@H]1OC[C@H](O)[C@H](O)[C@H]1O` it was “inactive”; in that of `FC(F)(F)c1cc(C(F)(F)F)c2ccc3nc(-c4nnco4)cn3c2n1`, “inactive”; in that of `C[C@@H]1O[C@@H](OC[C@H]2O[C@@H](OCC3CCC4CC3C4(C)C)[C@H](O)[C@@H](O)[C@@H]2O)[C@H](O)[C@H](O)[C@H]1O` (some centres not stated), “inactive”. On the same count and under the same terms, as for `O=C1[C@H](O[C@@H]2O[C@H](CO)[C@@H](O)[C@H](O)[C@H]2O)Oc2ccccc2N1O`, the entry is “inactive”. On to `C[C@@H]1O[C@@H](O[C@H]2[C@H](OC(=O)[C@]34CCC(C)(C)C[C@H]3C3=CCC5[C@@]6(C)C[C@H](O)[C@H](O[C@@H]7O[C@H](CO[C@@H]8OC[C@H](O)[C@H](O)[C@H]8O)[C@@H](O)[C@H](O)[C@H]7O)C(C)(C)C6CC[C@@]5(C)[C@]3(C)C[C@H]4O)OC[C@@H](O)[C@@H]2O)[C@H](O)[C@H](O[C@@H]2OC[C@](O)(CO)[C@H]2O)[C@H]1O[C@@H]1OC[C@H](O)[C@H](O[C@@H]2OC[C@@H](O)[C@H](O)[C@H]2O)[C@H]1O` (some centres not stated), for which the activity change, negative = cytotoxicity was 7.42% [at 6.55 µM] (inactive). On to `COC(=O)C1C(c2ccc(O)cc2)C(C(=O)OC)C1c1ccc(O)cc1` (configuration not stated), for which the Potency entry was “inactive”.

Regarding `CCN[C@@H]1C[C@H](N)[C@@H](O[C@H]2OC(CN)=CC[C@H]2N)[C@H](O)[C@H]1O[C@H]1OC[C@](C)(O)[C@H](NC)[C@H]1O`, the Potency result was “inactive”. On the same count and under the same terms, as for `CCOC(=O)[C@H]1O[C@@H]1C(=O)N[C@@H](CC(C)C)C(=O)NCCC(C)C`, the entry is “inactive”; as for `CC(C)=CCC/C(C)=C/CC/C(C)=C/CC[C@]1(C)CCc2cc(O)cc(C)c2O1`, “inactive”; as for `O=C(c1ccc(NS(=O)(=O)c2cccc3cccnc23)cc1)N1CCN(CC2CC2)CC1`, “inactive”. In the case of `COc1cc(N2CCC(O)CC2)ccc1Nc1cc(Nc2ccccc2S(=O)(=O)C(C)C)c2cc[nH]c2n1`, the Potency entry was “inactive”. As for `C[C@@H]1O[C@@H](O[C@H]2[C@H](OC(=O)[C@]34CCC(C)(C)C[C@H]3C3=CCC5[C@@]6(C)C[C@H](O)[C@H](O[C@@H]7O[C@H](CO)[C@@H](O[C@@H]8O[C@H](CO)[C@@H](O)[C@H](O)[C@H]8O)[C@H](O)[C@H]7O)[C@@](C)(CO)C6[C@H](O)C[C@@]5(C)[C@]3(C)C[C@H]4O)OC[C@H](O)[C@@H]2O)[C@H](O)[C@H](O)[C@H]1O[C@@H]1OC[C@@H](O)[C@H](O[C@@H]2OC[C@](O)(CO)[C@H]2O)[C@H]1O` (some centres not stated), the activity change, negative = cytotoxicity is 1.73% [at 6.55 µM] (inactive).

For the origin of these results see PubChem BioAssay (NCATS).
